High-throughput results (PubChem BioAssay)
HepG2 viability = counter-screen for TGF-b inhibitors: cytotoxicity in HepG2 cells; HepG2 CAGA-GFP viability, ATP luminescence, 18 h; actives 0.76% (n = 410,000); Potency, µM (titrated, usually from 46.1 µM), most hits filed as cytotoxic
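HepG2 CAGA-GFP cells (1000/well, DMEM with 1% FBS) received compound, then TGF-beta at 500 pg/mL final, and were incubated 18 hours at 37 degrees C. Viability was read by CellTiter-Glo luminescence. Media-only wells were set as complete cell-killing and DMSO as no toxicity.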
IL1B secr inh = blocks inflammasome-driven IL-1 beta release | THP-1 LPS/ATP IL-1B secretion, AlphaLISA, 16 h; stronger effect = lower value | activity change, % at 57.5 µM | actives 4.7% (n = 360,000); in the data active = activity change below about -50%; inconclusive = mostly about -30% to -49%
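Secreted IL-1B measured by AlphaLISA bead assay after 16 h compound exposure of THP-1 cells; compounds (final up to 57.5 uM) added 1 h before LPS (250 ng/mL) and ATP (1.25 mM) stimulation; lower signal means less secretion.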
TGFb inhibitor = TGF-b pathway inhibition | HepG2 CAGA-GFP TGF-b/SMAD3 reporter, GFP fluorescence, 18 h; TGF-beta stimulated, 500 pg/mL final | Potency, µM (titrated, usually from 46.1 µM), hits mostly inhibitors | actives 1.2% (n = 410,000); note: nearly all actives have a fitted effect of over 65% in size
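HEPG2 CAGA-GFP cells (1000/well, DMEM with 1% FBS) were pre-incubated 2 h at 37 degrees C, given compound by pin tool, then stimulated with TGF-beta at 500 pg/mL final for 18 h before per-cell GFP fluorescence imaging.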
DT40 TDP1 no CPT = qHTS for Inhibitors of human tyrosyl-DNA phosphodiesterase 1 (TDP1): qHTS in cells in absence of CPT; DT40 Tdp1-/- hTDP1 cells, no CPT, ATP luminescence, 48 h; Potency, µM (series often up to 46.2 µM), usual class: inhibitors; actives 15% (n = 420,000); AID 686978, 2013; note: nearly all actives have a fitted effect of over 55% in size
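No-CPT arm: Tdp1-/-;hTDP1 DT40 cells (400/well) plus compounds, incubated ≥48 hr at 37 °C. Readout CellTiter-Glo luminescence.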
S-ASM inh = human S-ASM enzyme inhibition. P17405. placental ASM, HMU-PC fluorogenic substrate, 60 min. Potency, µM (series often up to 57.5 µM), most hits filed as inhibitors. actives 0.006% (n = 340,000). AID 504937
Target sequence (P17405 47-631 limits assumed): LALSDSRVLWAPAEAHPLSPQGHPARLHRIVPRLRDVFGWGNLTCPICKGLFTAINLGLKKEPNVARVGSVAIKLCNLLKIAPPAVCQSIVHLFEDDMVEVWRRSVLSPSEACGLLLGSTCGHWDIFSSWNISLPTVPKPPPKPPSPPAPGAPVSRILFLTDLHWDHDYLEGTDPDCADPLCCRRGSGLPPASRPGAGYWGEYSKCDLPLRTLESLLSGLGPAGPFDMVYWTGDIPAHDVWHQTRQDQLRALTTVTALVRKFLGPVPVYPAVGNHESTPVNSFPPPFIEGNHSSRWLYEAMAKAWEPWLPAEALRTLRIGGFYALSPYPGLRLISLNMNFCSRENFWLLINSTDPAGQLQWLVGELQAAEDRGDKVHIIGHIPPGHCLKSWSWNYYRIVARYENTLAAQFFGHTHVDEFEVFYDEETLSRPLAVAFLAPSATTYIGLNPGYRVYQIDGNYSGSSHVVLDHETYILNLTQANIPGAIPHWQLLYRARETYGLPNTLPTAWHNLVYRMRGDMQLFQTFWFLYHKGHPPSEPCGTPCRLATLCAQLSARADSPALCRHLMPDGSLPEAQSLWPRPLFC
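Human placenta-derived ASM preincubated with compound 10 min at room temperature, then reacted with 9 uM (final) fluorogenic HMU-PC substrate for 60 min at 37 C. Stop solution raises pH to 10; fluorescence read at Ex 386/Em 447 nm.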
TDP1 cell CPT = DT40-hTDP1 cell growth loss with CPT; actives 12% (n = 420,000); Potency, µM (top dose mostly 46.2 µM), actives largely listed as inhibitors; AID 686979; chicken DT40 Tdp1-/-;hTDP1 cells + 20 nM CPT, ATP luminescence, 48 h; note: nearly all actives have a fitted effect of over 55% in size
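Chicken DT40 Tdp1-/- cells complemented with human TDP1, 400 cells/well, exposed to compounds plus 20 nM camptothecin for at least 48 h at 37 C; viability read as ATP content by CellTiter-Glo luminescence.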
Each line names hits and unclear results; the compound was inactive in the other large screens. Only some compounds are listed: those with a hit (about 19% of all), similar ones and a draw of the others. Unless noted, calls come from the whole dose curve; as a rule, active = well fitted curve in the direction sought with a large enough effect; inconclusive = small, poorly fitted or top-dose-only effect, or another doubt; inactive = no such curve, though single readings can be large; an effect the other way counts as inactive or inconclusive.

Cn1nccc1C(=O)N/N=C/c1c(O)ccc2ccccc12	DT40 TDP1 no CPT 3.3µM, TDP1 cell CPT 4.6µM
Cc1cccc(N/C(N)=N/c2nc(CSc3ccc(Cl)cc3)cc(=O)[nH]2)c1	DT40 TDP1 no CPT 9.2µM, TDP1 cell CPT 8.2µM
COc1ccc(NC(=O)COC(=O)CCC2CCCCC2)cc1	none
O=C(NCC1Cc2cccc(-c3cccnc3)c2O1)c1cc(-c2ccccc2)n[nH]1 (stereo unspecified)	DT40 TDP1 no CPT inconclusive (no result: HepG2 viability, IL1B secr inh, TGFb inhibitor, S-ASM inh)
Cc1cccc(OCc2nc(CC(=O)Nc3ccc(Cl)cc3)cs2)c1	DT40 TDP1 no CPT inconclusive, TDP1 cell CPT 21µM (no result: IL1B secr inh, S-ASM inh)
COc1ccc(-c2oc3ccc(-c4cc(OC)c(OC)c(OC)c4)cc3c2C#Cc2ccccn2)cc1	DT40 TDP1 no CPT inconclusive, TDP1 cell CPT 18µM
CC1CC=CC2C1C(=O)N(Cc1ccccc1)C2c1ccc(F)c(-c2ccc(N(C)C)cc2)c1 (stereo unspecified)	none (no result: IL1B secr inh, DT40 TDP1 no CPT, S-ASM inh, TDP1 cell CPT)
Cc1ccc(C)c(N2CCN(CC(=O)Nc3ccc([N+](=O)[O-])cc3C(=O)Nc3ccccc3F)CC2)c1	DT40 TDP1 no CPT inconclusive, TDP1 cell CPT inconclusive
Cc1ccc(Nc2ncnc3c2cnn3-c2ccc(C)cc2)cc1	DT40 TDP1 no CPT inconclusive (no result: IL1B secr inh, S-ASM inh)
COc1ccc(OC)c(NC(=O)COCc2cc(-c3ccco3)on2)c1	DT40 TDP1 no CPT inconclusive, TDP1 cell CPT inconclusive (no result: IL1B secr inh, S-ASM inh)
O=C(COn1nnc2ccc(S(=O)(=O)N3CCOCC3)cc21)NCc1cccc(Cl)c1	none (no result: S-ASM inh)
O=C(COC(=O)c1ccncc1)Nc1cc(S(=O)(=O)N2CCOCC2)ccc1Cl	none
Cc1c(-c2cc(C(=O)O)on2)cnn1C	none
O=C(CN1C(=O)S/C(=C\c2ccc(Cl)cc2)C1=O)NC1C=CS(=O)(=O)C1 (stereo unspecified)	IL1B secr inh -69, DT40 TDP1 no CPT inconclusive, TDP1 cell CPT 5.2µM
CCc1ccc(Nc2n[n+](C)c(-c3ccncc3)s2)cc1	TGFb inhibitor inconclusive, DT40 TDP1 no CPT 26µM, TDP1 cell CPT 16µM
Cc1occc1C(=O)N/N=C/c1c[nH]c2ccccc12	none
Cc1ccc(N/C(N)=N/c2nc(CSc3nnc(C)s3)cc(=O)[nH]2)c(C)c1	DT40 TDP1 no CPT 0.82µM, TDP1 cell CPT 0.65µM
CC1CCCN(c2nc3c(-c4ccc(Cl)cc4)nnn3c3ccccc23)C1 (stereo unspecified)	none (no result: IL1B secr inh, S-ASM inh)
COc1cc(C(=O)C(=O)c2ccc(OC)c(OC)c2)ccc1O	none
COc1ccc(-c2c(C)nc3c(-c4ccccn4)cnn3c2N)cc1	TGFb inhibitor 11µM, DT40 TDP1 no CPT 18µM, TDP1 cell CPT inconclusive
CC(C)(C)C(=O)c1c(N)[nH]c(C(=O)c2ccccc2)c1-c1ccc(Br)cc1	DT40 TDP1 no CPT 23µM, TDP1 cell CPT 21µM (no result: HepG2 viability, TGFb inhibitor, S-ASM inh)
Cc1cccc2c1N(CCOc1ccc(C(C)(C)C)cc1)C(=O)C2=O	DT40 TDP1 no CPT 4.1µM, TDP1 cell CPT 2.9µM
COc1cccc(OC)c1OCCN1CCC(C(=O)NC(c2ccccc2)c2ncccc2C)CC1 (stereo unspecified)	DT40 TDP1 no CPT inconclusive, TDP1 cell CPT inconclusive (no result: S-ASM inh)
O=C(Nc1nc(-c2ccccn2)cs1)c1ccc2c(c1)OCCO2	DT40 TDP1 no CPT 3.26µM, TDP1 cell CPT 3.26µM
O=C(CSc1nc(=O)n(Cc2cccnc2)c2c1CCC2)Nc1cccc(Cl)c1	DT40 TDP1 no CPT inconclusive (no result: IL1B secr inh, S-ASM inh)
